According to the supplement of paper PMC6555819:

Key:
Experiment in all cases: PBM binding z-score (relative to random genomic background probes); higher = stronger binding; sequences stand for … in GC…GCGATTGACAGCGTAGAATGAAGG
[1] = test system: FXR:RXRa (NR concentration 270 nM, RXRa partner concentration 90 nM)
Method in brief: (§1)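 Antibodies against each partner of ligand-free nuclear receptor dimers (one per run) detected binding on custom Agilent 4×180K protein-binding microarrays after 1 h incubation. The double-stranded probes had 34-nt variable regions carrying direct-repeat seeds, single-nucleotide variants, half-site ablations and random human genomic background sequences. Binding z-scores, from regression-normalized fluorescence, use the random background probes as reference.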

[2] = test system: LXRa:RXRa (NR concentration 270 nM, RXRa partner concentration 90 nM)
Method in brief: as §1

[3] = test system: LXRa homodimer (NR concentration 270 nM)
Method in brief: as §1

[4] = test system: LXRb:RXRa (NR concentration 270 nM, RXRa partner concentration 90 nM)
Method in brief: as §1

[5] = test system: LXRb homodimer (NR concentration 270 nM)
Method in brief: as §1

[6] = test system: PPARa:RXRa (NR concentration 270 nM, RXRa partner concentration 90 nM)
Method in brief: as §1

[7] = test system: PPARg:RXRa (NR concentration 180 nM, RXRa partner concentration 90 nM)
Method in brief: as §1

[8] = test system: PPARg:RXRa 270nM:90nM, anti-RXR (NR concentration 270 nM, RXRa partner concentration 90 nM)
Method in brief: as §1

[9] = test system: PPARg:RXRa 30nM:10nM, anti-RXR (NR concentration 30 nM, RXRa partner concentration 10 nM)
Method in brief: as §1

[10] = test system: PPARg:RXRa 90nM:30nM, anti-RXR (NR concentration 90 nM, RXRa partner concentration 30 nM)
Method in brief: as §1

[11] = test system: PPARg:RXRa DBDmut IVT, anti-RXR (DBD mutation: RXRa K156A/R161A, NR concentration 270 nM, RXRa partner concentration 90 nM)
Method in brief: as §1

[12] = test system: PPARg:RXRa IVT, anti-PPARg (NR concentration 270 nM, RXRa partner concentration 90 nM)
Method in brief: as §1

[13] = test system: PPARg DBDmut:RXRa IVT, anti-PPARg (DBD mutation: PPARg1 K132A/R137A, NR concentration 270 nM, RXRa partner concentration 90 nM)
Method in brief: as §1

[14] = test system: PPARg DBDmut IVT, anti-PPARg (DBD mutation: PPARg1 K132A/R137A, NR concentration 270 nM)
Method in brief: as §1

[15] = test system: PPARg homodimer (NR concentration 180 nM)
Method in brief: as §1

[16] = test system: PXR:RXRa (NR concentration 270 nM, RXRa partner concentration 90 nM)
Method in brief: as §1

[17] = test system: PXR homodimer (NR concentration 270 nM)
Method in brief: as §1

[18] = test system: RARa:RXR (NR concentration 270 nM, RXRa partner concentration 90 nM)
Method in brief: as §1

[19] = test system: RARa homodimer (NR concentration 270 nM)
Method in brief: as §1

[20] = test system: RARb:RXRa (NR concentration 270 nM, RXRa partner concentration 90 nM)
Method in brief: as §1

Sequence | PBM binding z-score [1] | PBM binding z-score [2] | PBM binding z-score [3] | PBM binding z-score [4] | PBM binding z-score [5] | PBM binding z-score [6] | PBM binding z-score [7] | PBM binding z-score [8] | PBM binding z-score [9] | PBM binding z-score [10] | PBM binding z-score [11] | PBM binding z-score [12] | PBM binding z-score [13] | PBM binding z-score [14] | PBM binding z-score [15] | PBM binding z-score [16] | PBM binding z-score [17] | PBM binding z-score [18] | PBM binding z-score [19] | PBM binding z-score [20]
AGTCAAAGTTCATCCAGGTAACGTAAGATATGCT | 6.4 | 6.22 | 5.22 | 3.62 | 1.6 | 4.82 | 6.19 | 6.44 | 3.61 | 5.54 | 0.286 | 3.48 | 1.21 | 1.23 | 2.63 | 5.26 | 8.19 | 3.69 | 1.34 | 4.83
ACTAGCATGCCAAGGGTCACTCAAGATTAGTCCG | 2.51 | 2.97 | 0.285 | 2.95 | 0.101 | 4.14 | 5.14 | 6.08 | 3.82 | 6.39 | 0.455 | 2.66 | -0.409 | 0.469 | 2.73 | 3.31 | -0.0678 | 4.02 | 0.721 | 3.38
ATACCAAGGTGATCGAGAGGTCGTTGATACTAAC | 1.97 | 1.51 | 0.71 | 1.37 | 0.0291 | 1.72 | 0.979 | 1 | 0.238 | 0.545 | 0.406 | 1.39 | 0.441 | 0.884 | 1.08 | 2.91 | 1.12 | 2.04 | 0.692 | 1.56
CCTAACAGGCCAATCTGGGTCACTCAAGGCTTGA | 1.06 | 1.75 | 0.16 | 1.19 | -0.0196 | 3.19 | 2.31 | 2.35 | 0.094 | 1.57 | 4.43 | 5.18 | 0.79 | -0.8 | 1.16 | 1.3 | 0.00111 | 1.43 | 0.117 | 1.77
TCAGACAGATGAAGGTAACTCAGGTACGCAGTCG | 0.719 | 0.98 | -0.272 | 0.763 | -0.545 | 0.832 | 0.832 | 2.06 | 4.27 | 3.3 | 2.29 | 0.179 | -0.273 | -0.478 | 0.326 | 0.521 | 0.216 | 0.684 | 0.265 | 0.227
CGTCAAAGTTCGAGGTAACGTAACAGAAAGCAGC | 1.32 | 1.25 | 0.0429 | 0.91 | -0.403 | 1.74 | 1.36 | 1.98 | 0.481 | 1.36 | 0.256 | 0.878 | -1.11 | 0.105 | 1.18 | 1.28 | 0.589 | 1.39 | 0.233 | 2.73
CGAACGAGGGCATGAGTTAATAGCAAATGCCGAT | 0.396 | 0.206 | -0.633 | 0.117 | -0.921 | 1.49 | 1.64 | 1.98 | 0.666 | 1.58 | 2.98 | 2.1 | -0.0604 | 0.0299 | -0.39 | 0.548 | 0.0291 | 0.254 | -0.352 | 1.89
